# In PMC7862700, “An all-to-all approach to the identification of sequence-specific readers for epigenetic DNA modifications on cytosine”:
# Assays:
# Assay in all cases: DAPPL (digital affinity profiling via proximity ligation, sequencing); 10 mM Tris-HCl pH 7.5, 50 mM NaCl, 1 mM DTT, 4% glycerol, room temperature, 30 min; GST-TFs on glutathione beads, 16-mer random dsDNA library, 0.1% formaldehyde crosslink after washing; high values mean tight binding
# FEV = molecular target: T1, FEV (Homo sapiens, UniProt Q99581 1-238); details: protein: recombinant; tags: N-terminal GST; dsDNA, one strand shown
# T1 sequence: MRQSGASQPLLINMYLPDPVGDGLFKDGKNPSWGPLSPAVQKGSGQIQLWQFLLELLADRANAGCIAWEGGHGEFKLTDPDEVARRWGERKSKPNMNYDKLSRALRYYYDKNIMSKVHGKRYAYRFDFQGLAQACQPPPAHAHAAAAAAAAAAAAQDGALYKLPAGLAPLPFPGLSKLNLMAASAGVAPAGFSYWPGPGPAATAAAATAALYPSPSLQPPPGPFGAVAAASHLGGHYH
# Summary of the method: (§1)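 Yeast served to express human transcription factors as GST fusions, which were then captured on glutathione beads and labelled with DNA barcodes. Pooled with a tag-only sample, they were incubated with 200 nmole of a 16-mer random double-stranded DNA library for 30 min at room temperature in Tris/NaCl/DTT/glycerol buffer, washed, crosslinked with 0.1% formaldehyde, ligated by proximity, amplified by PCR and sequenced. Dividing each hexamer's read frequency for a factor by its frequency for the tag-only sample gives the binding signal.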
# ETV5 = ETV5 (Homo sapiens, UniProt P41161 1-510); details: protein: recombinant; tags: N-terminal GST; dsDNA, one strand shown
# ETV5, sequence (P41161 whole entry): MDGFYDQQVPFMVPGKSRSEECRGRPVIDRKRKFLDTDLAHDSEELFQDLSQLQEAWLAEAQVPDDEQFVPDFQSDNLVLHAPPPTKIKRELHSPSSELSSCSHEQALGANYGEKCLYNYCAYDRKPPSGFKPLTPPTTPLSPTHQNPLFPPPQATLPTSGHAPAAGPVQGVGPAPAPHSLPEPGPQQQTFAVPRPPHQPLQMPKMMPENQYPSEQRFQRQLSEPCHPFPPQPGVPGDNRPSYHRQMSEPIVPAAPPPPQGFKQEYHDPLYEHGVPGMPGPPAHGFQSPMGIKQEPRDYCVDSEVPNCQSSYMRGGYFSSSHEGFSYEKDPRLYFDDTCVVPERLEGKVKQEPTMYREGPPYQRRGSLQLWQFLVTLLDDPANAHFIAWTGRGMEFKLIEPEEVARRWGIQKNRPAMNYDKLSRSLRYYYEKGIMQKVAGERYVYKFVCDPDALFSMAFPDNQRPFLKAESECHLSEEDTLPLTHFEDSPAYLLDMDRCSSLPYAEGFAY
# Summary of the method: as §1
# HSF1 = HSF1 (Homo sapiens, UniProt Q00613 1-529); details: protein: recombinant; tags: N-terminal GST; chain copies: 3; dsDNA, one strand shown
# HSF1, sequence (Q00613 whole entry): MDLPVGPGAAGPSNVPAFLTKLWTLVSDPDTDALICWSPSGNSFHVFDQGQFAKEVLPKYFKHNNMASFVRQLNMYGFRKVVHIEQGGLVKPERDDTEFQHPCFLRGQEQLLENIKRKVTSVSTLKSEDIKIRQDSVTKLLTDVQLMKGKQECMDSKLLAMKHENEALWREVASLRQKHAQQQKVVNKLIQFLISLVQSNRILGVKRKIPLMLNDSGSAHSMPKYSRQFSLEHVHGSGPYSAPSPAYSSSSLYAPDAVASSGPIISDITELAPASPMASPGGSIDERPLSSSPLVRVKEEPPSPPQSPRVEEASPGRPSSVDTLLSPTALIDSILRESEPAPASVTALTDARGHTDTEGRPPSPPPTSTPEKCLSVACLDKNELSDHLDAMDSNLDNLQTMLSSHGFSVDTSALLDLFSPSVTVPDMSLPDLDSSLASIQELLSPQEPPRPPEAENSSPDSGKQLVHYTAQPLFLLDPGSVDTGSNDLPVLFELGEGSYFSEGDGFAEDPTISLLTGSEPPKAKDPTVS
# Summary of the method: as §1
# SPIC = molecular target: T2, SPIC (Homo sapiens, UniProt Q8N5J4 1-248); details: protein: recombinant; tags: N-terminal GST; dsDNA, one strand shown
# T2 sequence: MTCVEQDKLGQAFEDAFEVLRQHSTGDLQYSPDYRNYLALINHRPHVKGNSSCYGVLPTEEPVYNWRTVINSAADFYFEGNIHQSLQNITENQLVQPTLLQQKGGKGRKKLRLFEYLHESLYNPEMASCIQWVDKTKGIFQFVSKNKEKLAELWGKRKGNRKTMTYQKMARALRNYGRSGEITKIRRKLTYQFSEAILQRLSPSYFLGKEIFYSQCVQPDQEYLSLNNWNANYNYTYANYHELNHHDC
# Summary of the method: as §1
# ELF4 = ELF4 (Homo sapiens, UniProt Q99607 1-663); details: protein: recombinant; tags: N-terminal GST; dsDNA, one strand shown
# ELF4, sequence (Q99607 whole entry): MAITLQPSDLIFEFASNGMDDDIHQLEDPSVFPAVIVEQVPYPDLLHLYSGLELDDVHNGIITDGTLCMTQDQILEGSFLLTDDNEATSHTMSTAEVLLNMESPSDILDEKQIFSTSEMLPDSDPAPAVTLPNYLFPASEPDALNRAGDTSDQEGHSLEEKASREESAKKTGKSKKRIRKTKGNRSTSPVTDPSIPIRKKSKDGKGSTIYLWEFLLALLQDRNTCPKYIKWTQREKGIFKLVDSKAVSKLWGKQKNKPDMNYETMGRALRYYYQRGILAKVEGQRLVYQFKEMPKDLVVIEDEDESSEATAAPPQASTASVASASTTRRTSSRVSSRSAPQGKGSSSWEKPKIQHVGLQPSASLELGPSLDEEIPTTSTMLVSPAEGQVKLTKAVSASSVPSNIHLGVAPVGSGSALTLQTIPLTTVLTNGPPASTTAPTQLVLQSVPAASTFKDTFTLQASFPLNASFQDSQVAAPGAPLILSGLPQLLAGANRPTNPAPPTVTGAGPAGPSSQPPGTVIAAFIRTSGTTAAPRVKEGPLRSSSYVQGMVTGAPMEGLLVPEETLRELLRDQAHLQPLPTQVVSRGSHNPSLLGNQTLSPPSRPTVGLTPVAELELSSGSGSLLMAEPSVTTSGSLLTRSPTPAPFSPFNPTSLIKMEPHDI
# Summary of the method: as §1
# ELK4 = molecular target: T3, ELK4 (Homo sapiens, UniProt P28324-2 1-405); details: protein: recombinant; tags: N-terminal GST; dsDNA, one strand shown
# T3 sequence: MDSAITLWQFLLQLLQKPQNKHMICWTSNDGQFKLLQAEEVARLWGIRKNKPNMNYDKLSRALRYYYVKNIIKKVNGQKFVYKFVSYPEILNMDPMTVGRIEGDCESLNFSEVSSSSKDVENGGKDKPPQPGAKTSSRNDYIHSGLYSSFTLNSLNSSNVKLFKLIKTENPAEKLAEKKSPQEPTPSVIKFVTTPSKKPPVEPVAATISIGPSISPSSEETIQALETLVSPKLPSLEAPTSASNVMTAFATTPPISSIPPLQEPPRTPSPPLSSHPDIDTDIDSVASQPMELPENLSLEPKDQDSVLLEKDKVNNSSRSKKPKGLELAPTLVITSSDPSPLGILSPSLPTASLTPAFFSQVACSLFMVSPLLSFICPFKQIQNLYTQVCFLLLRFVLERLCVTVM
# Summary of the method: as §1
# ETV2 = molecular target: T4, ETV2 (Homo sapiens, UniProt O00321 1-342); details: protein: recombinant; tags: N-terminal GST; dsDNA, one strand shown
# T4 sequence: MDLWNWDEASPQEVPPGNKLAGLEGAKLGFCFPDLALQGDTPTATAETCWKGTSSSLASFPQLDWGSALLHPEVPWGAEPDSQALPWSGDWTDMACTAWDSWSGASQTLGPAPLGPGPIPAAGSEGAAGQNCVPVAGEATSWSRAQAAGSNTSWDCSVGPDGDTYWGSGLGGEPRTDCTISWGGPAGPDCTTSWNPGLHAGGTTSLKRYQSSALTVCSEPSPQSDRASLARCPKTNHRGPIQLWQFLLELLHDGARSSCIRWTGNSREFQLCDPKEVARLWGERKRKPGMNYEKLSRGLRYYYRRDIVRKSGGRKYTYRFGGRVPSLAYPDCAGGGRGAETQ
# Summary of the method: as §1
# ELF3 = molecular target: T5, ELF3 (Homo sapiens, UniProt P78545 1-371); details: protein: recombinant; tags: N-terminal GST; dsDNA, one strand shown
# T5 sequence: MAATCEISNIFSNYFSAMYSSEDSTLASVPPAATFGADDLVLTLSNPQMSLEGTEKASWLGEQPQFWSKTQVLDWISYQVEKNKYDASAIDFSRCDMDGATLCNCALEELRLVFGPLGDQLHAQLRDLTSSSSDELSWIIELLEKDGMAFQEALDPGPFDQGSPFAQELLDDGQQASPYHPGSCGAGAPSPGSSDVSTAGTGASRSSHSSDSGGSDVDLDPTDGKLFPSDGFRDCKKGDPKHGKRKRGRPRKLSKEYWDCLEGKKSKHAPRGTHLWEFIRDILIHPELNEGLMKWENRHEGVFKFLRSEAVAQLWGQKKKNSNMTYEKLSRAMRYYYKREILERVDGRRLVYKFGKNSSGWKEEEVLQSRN
# Summary of the method: as §1
# CRX = CRX (Homo sapiens, UniProt O43186 1-299); details: protein: recombinant; tags: N-terminal GST; dsDNA, one strand shown
# CRX, sequence (O43186 whole entry): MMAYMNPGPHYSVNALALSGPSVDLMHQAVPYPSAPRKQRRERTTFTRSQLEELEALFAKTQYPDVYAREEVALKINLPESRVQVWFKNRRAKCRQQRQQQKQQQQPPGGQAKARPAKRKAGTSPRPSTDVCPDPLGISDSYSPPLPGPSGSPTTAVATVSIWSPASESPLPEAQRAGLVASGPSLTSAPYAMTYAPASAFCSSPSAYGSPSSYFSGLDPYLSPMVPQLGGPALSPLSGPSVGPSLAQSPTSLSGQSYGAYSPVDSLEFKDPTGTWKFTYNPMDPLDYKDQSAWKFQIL
# Summary of the method: as §1
# ETV1 = ETV1 (Homo sapiens, UniProt P50549 1-477); details: protein: recombinant; tags: N-terminal GST; dsDNA, one strand shown
# ETV1, sequence (P50549 whole entry): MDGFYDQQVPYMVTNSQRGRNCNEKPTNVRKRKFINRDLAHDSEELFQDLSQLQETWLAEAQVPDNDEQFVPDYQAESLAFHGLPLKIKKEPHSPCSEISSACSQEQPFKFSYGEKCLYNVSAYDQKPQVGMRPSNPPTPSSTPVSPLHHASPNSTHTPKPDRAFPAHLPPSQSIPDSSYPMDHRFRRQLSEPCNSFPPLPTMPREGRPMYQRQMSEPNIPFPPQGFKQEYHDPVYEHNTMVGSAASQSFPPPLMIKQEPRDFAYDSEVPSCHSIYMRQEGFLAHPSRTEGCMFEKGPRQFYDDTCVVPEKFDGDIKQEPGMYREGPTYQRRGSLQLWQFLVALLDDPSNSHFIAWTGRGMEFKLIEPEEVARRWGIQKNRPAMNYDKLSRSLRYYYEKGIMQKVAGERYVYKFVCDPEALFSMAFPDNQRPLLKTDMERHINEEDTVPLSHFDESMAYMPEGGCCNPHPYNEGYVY
# Summary of the method: as §1
# ERF = molecular target: T6, ERF (Homo sapiens, UniProt P50548 1-548); details: protein: recombinant; tags: N-terminal GST; dsDNA, one strand shown
# T6 sequence: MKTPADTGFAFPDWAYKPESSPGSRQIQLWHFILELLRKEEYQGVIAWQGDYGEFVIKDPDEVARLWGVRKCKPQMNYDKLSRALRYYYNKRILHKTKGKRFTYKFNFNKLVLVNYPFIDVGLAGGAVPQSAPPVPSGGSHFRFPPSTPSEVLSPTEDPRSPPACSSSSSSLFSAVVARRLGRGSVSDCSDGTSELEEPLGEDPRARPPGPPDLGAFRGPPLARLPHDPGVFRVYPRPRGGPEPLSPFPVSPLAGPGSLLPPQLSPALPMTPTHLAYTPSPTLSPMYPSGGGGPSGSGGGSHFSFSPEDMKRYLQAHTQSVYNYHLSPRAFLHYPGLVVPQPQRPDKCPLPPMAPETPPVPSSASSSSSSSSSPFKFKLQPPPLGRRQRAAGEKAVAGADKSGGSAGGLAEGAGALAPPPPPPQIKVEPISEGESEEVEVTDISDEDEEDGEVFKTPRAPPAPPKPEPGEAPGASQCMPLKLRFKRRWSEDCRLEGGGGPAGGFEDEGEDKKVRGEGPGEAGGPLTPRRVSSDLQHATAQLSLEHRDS
# Summary of the method: as §1
# ETV3L = molecular target: T7, ETV3L (Homo sapiens, UniProt Q6ZN32 1-361); details: protein: recombinant; tags: N-terminal GST; dsDNA, one strand shown
# T7 sequence: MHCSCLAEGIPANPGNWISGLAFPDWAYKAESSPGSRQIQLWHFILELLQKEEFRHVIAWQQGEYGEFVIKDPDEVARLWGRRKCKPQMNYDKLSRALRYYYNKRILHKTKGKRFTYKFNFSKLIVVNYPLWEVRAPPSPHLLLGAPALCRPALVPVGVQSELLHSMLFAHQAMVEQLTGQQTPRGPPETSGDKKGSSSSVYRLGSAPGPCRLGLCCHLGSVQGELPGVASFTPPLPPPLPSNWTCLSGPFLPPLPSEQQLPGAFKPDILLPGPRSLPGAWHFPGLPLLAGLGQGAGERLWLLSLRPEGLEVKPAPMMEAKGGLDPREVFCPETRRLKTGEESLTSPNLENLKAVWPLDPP
# Summary of the method: as §1
# ETS2 = molecular target: T8, ETS2 (Homo sapiens, UniProt P15036 1-469); details: protein: recombinant; tags: N-terminal GST; dsDNA, one strand shown
# T8 sequence: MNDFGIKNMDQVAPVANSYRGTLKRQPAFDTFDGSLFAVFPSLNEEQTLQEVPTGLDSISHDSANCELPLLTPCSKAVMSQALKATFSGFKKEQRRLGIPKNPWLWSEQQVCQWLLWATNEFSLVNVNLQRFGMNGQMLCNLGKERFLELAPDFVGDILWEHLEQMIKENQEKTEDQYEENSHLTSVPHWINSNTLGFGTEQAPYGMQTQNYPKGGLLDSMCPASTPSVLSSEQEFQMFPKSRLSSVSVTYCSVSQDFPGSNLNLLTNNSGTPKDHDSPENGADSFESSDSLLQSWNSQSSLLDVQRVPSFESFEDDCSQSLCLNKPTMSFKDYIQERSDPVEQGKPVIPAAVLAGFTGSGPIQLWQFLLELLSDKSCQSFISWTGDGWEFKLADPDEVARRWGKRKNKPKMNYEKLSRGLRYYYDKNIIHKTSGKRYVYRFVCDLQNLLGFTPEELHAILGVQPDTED
# Summary of the method: as §1
# SPDEF = molecular target: T9, SPDEF (Homo sapiens, UniProt O95238 1-335); details: protein: recombinant; tags: N-terminal GST; dsDNA, one strand shown
# T9 sequence: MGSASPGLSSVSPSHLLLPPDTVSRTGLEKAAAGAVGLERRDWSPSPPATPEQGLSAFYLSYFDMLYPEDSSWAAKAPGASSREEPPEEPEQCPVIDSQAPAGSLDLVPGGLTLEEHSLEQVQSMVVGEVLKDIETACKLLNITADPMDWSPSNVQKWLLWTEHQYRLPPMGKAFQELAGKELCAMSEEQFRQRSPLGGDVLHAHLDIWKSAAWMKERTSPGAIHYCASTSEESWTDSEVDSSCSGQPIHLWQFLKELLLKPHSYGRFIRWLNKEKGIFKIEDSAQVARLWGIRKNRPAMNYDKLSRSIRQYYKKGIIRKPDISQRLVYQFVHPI
# Summary of the method: as §1
# ETV7 = molecular target: T10, ETV7 (Homo sapiens, UniProt Q9Y603 1-341); details: protein: recombinant; tags: N-terminal GST; dsDNA, one strand shown
# T10 sequence: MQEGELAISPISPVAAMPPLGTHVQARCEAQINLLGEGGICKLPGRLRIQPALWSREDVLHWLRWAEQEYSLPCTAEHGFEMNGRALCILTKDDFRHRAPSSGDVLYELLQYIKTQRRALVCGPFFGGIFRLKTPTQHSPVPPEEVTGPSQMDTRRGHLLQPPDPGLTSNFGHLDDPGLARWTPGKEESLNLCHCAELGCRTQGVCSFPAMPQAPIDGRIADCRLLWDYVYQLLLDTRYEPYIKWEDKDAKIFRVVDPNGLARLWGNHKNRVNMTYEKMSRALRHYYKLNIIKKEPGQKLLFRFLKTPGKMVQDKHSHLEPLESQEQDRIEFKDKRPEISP
# Summary of the method: as §1
# ELF5 = molecular target: T11, ELF5 (Homo sapiens, UniProt Q9UKW6-2 1-255); details: protein: recombinant; tags: N-terminal GST; dsDNA, one strand shown
# T11 sequence: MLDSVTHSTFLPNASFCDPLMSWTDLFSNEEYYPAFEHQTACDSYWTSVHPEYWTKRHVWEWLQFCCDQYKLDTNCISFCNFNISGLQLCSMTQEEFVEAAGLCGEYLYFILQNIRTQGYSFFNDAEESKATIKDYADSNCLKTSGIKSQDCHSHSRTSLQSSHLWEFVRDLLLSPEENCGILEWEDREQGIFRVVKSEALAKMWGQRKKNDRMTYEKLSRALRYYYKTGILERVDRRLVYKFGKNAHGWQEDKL
# Summary of the method: as §1
# ETV3 = molecular target: T12, ETV3 (Homo sapiens, UniProt P41162-2 1-143); details: protein: recombinant; tags: N-terminal GST; dsDNA, one strand shown
# T12 sequence: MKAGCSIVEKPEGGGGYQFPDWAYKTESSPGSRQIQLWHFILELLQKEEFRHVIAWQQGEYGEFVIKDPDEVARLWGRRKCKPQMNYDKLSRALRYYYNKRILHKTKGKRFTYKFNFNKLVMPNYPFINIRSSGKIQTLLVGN
# Summary of the method: as §1
# ETV6 = ETV6 (Homo sapiens, UniProt P41212 1-452); details: protein: recombinant; tags: N-terminal GST; dsDNA, one strand shown
# ETV6, sequence (P41212 whole entry): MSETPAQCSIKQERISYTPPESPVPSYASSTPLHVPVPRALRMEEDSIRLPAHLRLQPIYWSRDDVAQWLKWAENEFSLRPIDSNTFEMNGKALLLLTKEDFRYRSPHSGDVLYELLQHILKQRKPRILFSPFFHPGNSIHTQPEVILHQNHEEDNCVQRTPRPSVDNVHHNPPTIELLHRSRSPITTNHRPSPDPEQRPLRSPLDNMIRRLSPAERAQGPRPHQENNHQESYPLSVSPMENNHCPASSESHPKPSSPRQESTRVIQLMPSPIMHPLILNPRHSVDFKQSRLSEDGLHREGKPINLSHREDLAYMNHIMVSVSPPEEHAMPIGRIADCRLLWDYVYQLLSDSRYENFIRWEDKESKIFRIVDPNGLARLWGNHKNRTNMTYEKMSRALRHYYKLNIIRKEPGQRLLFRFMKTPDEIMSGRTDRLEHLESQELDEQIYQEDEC
# Summary of the method: as §1
sequence,measurement,setting,value
CGTTAA,binding signal,FEV,"1.18 fold enrichment (6-mer frequency, TF over GST control)"
same,binding signal,ETV5,"1.21 fold enrichment (6-mer frequency, TF over GST control)"
same,binding signal,HSF1,"1.31 fold enrichment (6-mer frequency, TF over GST control)"
same,binding signal,SPIC,"1.34 fold enrichment (6-mer frequency, TF over GST control)"
same,binding signal,ELF4,"1.12 fold enrichment (6-mer frequency, TF over GST control)"
same,binding signal,ELK4,"1.07 fold enrichment (6-mer frequency, TF over GST control)"
same,binding signal,ETV2,"1.36 fold enrichment (6-mer frequency, TF over GST control)"
same,binding signal,ELF3,"1.27 fold enrichment (6-mer frequency, TF over GST control)"
same,binding signal,CRX,"1.7 fold enrichment (6-mer frequency, TF over GST control)"
same,binding signal,ETV1,"1.09 fold enrichment (6-mer frequency, TF over GST control)"
same,binding signal,ERF,"1.06 fold enrichment (6-mer frequency, TF over GST control)"
same,binding signal,ETV3L,"1.18 fold enrichment (6-mer frequency, TF over GST control)"
same,binding signal,ETS2,"1.12 fold enrichment (6-mer frequency, TF over GST control)"
same,binding signal,SPDEF,"1.1 fold enrichment (6-mer frequency, TF over GST control)"
same,binding signal,ETV7,"1.12 fold enrichment (6-mer frequency, TF over GST control)"
same,binding signal,ELF5,"1.19 fold enrichment (6-mer frequency, TF over GST control)"
same,binding signal,ETV3,"1.21 fold enrichment (6-mer frequency, TF over GST control)"
same,binding signal,ETV6,"1.16 fold enrichment (6-mer frequency, TF over GST control)"
